Data on 25 compounds can be found in PubChem BioAssay AID602440 (Sanford-Burnham Center for Chemical Genomics, 2012).

Hit rate of the full screen: of about 360,000 compounds, about 2,300 (0.64%) were called active. The sample as a whole holds a higher share of actives than the screen did. Unmarked numbers belong to inactive results. Cut-off read from the data, not from the text of the source: active = inhibition mostly above about 40% (no sharp cut-off); inactive = mostly below about 27%.

Sentrin-specific protease 8 (Homo sapiens), sequence (Q96LD8 whole entry, looked up): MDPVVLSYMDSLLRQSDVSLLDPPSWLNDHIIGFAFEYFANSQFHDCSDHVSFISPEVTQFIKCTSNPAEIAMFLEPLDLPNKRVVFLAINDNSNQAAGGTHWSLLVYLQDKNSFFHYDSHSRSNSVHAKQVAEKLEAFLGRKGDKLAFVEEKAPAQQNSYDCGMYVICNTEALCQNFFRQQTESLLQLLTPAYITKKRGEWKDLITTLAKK

This experiment has as its target Sentrin-specific protease 8 (Homo sapiens) (UniProt Q96LD8). The experiment in a line: human SENP8 protease inhibitors, primary screen, biochemical, fluorescence, Nedd8 protein substrate, uHTS (AID 602440). As to conditions: recombinant SENP8, Nedd8 substrate fluorescence; at 20 µM; active compounds read high.
A word on the inhibition: it is the drop in the measured response relative to a control, in per cent. In the case of `O=C(OCC(=O)c1cccs1)c1ccc([N+](=O)[O-])o1`, the inhibition is 29.2%.
The result for `O=P(O)(CP(=O)(c1ccccc1)c1ccccc1)c1ccccc1` reads 10.2%; that for `CCc1ccccc1NC(=O)c1ccc2c(c1)CCN2S(C)(=O)=O`, 22.2%; that for `CC(C)Cc1nnc(NC(=O)CCC(=O)Nc2ccc3cn[nH]c3c2)s1`, 42.9% (active).
With `CC(C)c1cc(Cn2c3ccccc3c(=O)n2C(C)Cn2cc(C3CC3)nn2)on1` (stereo not given) the figure was -395%; with `O=C(Cc1ccccc1)NC(=S)Nc1ccc(N2CCCCC2)cc1`, 42.1% (active); with `COC(=O)C(C)N=Cc1ccccc1` (stereo not given), 0.2%.
The result for `COCCNC(=S)N1CCC(NC(=O)C23CC4CC(CC(C4)C2)C3)CC1` reads 8.9%; that for `O=C(c1ccccc1F)N(Cc1ccccc1)Cc1ccccc1`, 7.7%.
Take `CCOc1ccc(C(c2c(C)[nH][nH]c2=O)c2c(C)[nH][nH]c2=O)cc1OCC`: the inhibition is 53.9% (active).
With `CCC(=O)c1ccc(OCC(=O)OCC(=O)N2CCc3ccccc3C2)cc1` the figure was 18.9%; with `CCOC(=O)c1c(CC(C)C)csc1/N=C/C1=C(O)CCCC1=O`, -55.6%; with `CC(C)CC[n+]1ccn(C2=C([O-])c3ccccc3C(=O)/C2=N\S(=O)(=O)c2ccccc2)c1`, 54% (active).
The result for `CC(=O)c1c(N2CCOCC2)nc(=S)n(-c2cc(C)ccc2C)c1C` reads 9.8%.
Regarding `Cc1ccccc1NCC(=O)N/N=C\c1ccc([N+](=O)[O-])s1`, the inhibition was 45.1% (active).
The result for `CC[n+]1cc(C)ccc1/C=C/c1ccc(N(C)C)cc1` reads 18.1%.
The result for `COC(=O)c1ccccc1NC(=O)c1cncc(Br)c1` reads 3.1%; that for `Cc1cc(NC(=O)CCC(=O)N(Cc2ccccc2)C(C(=O)NC2CCCC2)c2ccc(C)o2)no1` (stereo not given), 1.5%; that for `CN(C(=O)COC(=O)CNC(=O)C12CC3CC(CC(C3)C1)C2)c1ccccc1`, 2%.
Consider `Cc1cc(NS(=O)(=O)c2ccccc2)no1`, for which the inhibition is 11.5%.
On to `O=C1c2ccccc2C(=O)C1c1ccccc1`, for which the inhibition was 4.5%.
`CCN1CCC(O)(/C=C/c2ccc(C)cc2)C(C(=O)/C=C/c2ccc(C)cc2)C1` (stereo not given): the inhibition was 16.7%.
On to `O=C(C[C@H]1C(=O)N(c2ccc(F)c(F)c2)C[C@@H]1Cc1ccccc1)Nc1ccccc1`, for which the inhibition was 1.6%.
With `Cc1ccc2c(Cl)c(C(=O)Nc3nn[nH]n3)sc2c1` the figure was -0.2%; with `CCCc1ccc(C(=O)COC(=O)CN2C(=O)NC3(CCCCC3C)C2=O)cc1` (stereo not given), 9.6%.
